From PubChem BioAssay come the findings set out here.

The source made the active and inactive calls.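 How the source made its calls: active means mean duplicate potentiation above the buffer control mean plus 5 SD of buffer wells; inactive means the rest.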

Potassium voltage-gated channel subfamily KQT member 2 (Rattus norvegicus), sequence (O88943 whole entry, looked up): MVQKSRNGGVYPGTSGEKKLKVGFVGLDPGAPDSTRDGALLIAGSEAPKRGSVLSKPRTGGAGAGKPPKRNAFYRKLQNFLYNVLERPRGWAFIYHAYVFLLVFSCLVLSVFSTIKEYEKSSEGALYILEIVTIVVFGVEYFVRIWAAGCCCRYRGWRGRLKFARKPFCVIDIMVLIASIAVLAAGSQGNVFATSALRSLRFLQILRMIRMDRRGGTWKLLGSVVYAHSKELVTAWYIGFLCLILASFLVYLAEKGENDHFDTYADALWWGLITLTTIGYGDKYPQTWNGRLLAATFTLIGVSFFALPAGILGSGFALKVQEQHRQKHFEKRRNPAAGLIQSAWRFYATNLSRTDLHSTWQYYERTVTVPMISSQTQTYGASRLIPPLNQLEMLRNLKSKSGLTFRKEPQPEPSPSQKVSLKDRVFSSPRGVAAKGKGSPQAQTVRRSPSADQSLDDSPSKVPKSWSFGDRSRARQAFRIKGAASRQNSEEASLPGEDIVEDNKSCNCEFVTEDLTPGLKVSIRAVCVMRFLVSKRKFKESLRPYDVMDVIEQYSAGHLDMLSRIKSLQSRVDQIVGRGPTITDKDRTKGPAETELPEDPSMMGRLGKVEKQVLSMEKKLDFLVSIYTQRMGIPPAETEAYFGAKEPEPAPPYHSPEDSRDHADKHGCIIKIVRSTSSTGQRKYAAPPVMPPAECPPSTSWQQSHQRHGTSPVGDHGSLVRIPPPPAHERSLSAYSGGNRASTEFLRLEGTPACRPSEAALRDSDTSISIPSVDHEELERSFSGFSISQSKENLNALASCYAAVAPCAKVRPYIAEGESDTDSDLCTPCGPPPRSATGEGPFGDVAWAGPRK

This assay addresses Potassium voltage-gated channel subfamily KQT member 2 (Rattus norvegicus) (UniProt O88943). In words: rat KCNQ2 channel potentiation, selectivity assay for KCNQ1 potentiator project, KCNQ2-CHO-K1 cells (AID 493009).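 Further: assay conditions were tuned for KCNQ1 rather than KCNQ2 modulators; signal is max minus min fluorescence divided by baseline after thallium stimulus.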 The note with it: FluxOR thallium flux fluorescence, at 10 µM; active compounds read high, scaled: buffer 0, activator control 100.
On to `CCCn1c(=S)[nH]c2ccc(C(F)(F)F)cc21`, for which the result was inactive.

For `Oc1ccc(C[C@@H]2CNCCN2CCc2cc(C(F)(F)F)cc(C(F)(F)F)c2)cc1`, the outcome was inactive.

Regarding `O=[N+]([O-])c1ccc(Nc2ccc(Cl)cc2)nc1`, the potentiation is 166% (active).

Turning to `CCCC(=O)N1CCN(Cc2nc3cc([N+](=O)[O-])ccc3n2C)CC1`, the result was inactive.

Consider `COc1ccc(C)cc1-n1c(C)cc(C=O)c1C`, for which the potentiation is 153% (active).

On to `CCCCCC/C(C)=C1/SC(=S)NC1=O`, for which the potentiation is 612% (active).

For `O=C(NNC(=O)c1ccc(Cl)c(Cl)c1)c1ccncc1`, the outcome was inactive.

As to `CN(C)c1ccc(-c2nn3c(-c4ccccc4Cl)nnc3s2)cc1`, the outcome was inactive.

Regarding `CC(C)OC(=O)c1c(NS(=O)(=O)c2ccccc2)sc2c1CCCC2`, the potentiation is 338% (active).

In the case of `COC(=O)c1cn(NC(=O)Cc2ccc(Cl)c(Cl)c2)c(=O)c2ccccc12`, the potentiation was 252% (active).

Regarding `Oc1c(N=NC(=S)Nc2ccccc2F)c2ccccc2n1Cc1ccccc1`, the potentiation was 183% (active).

As for `O=C(NCc1ccccn1)c1ccc(COc2ccc(Cl)cc2)o1`, the potentiation was 156% (active).

For the compound `Cc1ccnc(NC(=O)CNC(=O)c2ccc3c(c2)OCO3)c1`, the outcome was inactive.

For `CC1=CC(=O)C=C(C)C1=NOS(=O)(=O)c1ccccc1`, the result was inactive.

With `COCCCn1c(=S)[nH]c2c(sc3ccccc32)c1=O`, the potentiation is 160% (active).

As to `O=C1/C(=C/c2cccc(F)c2)SC(=S)N1NS(=O)(=O)c1ccccc1`, the result was inactive.

On to `COc1cc(OC)cc(C(=O)NNC(=O)C(=O)Nc2cc(OC)c(Cl)cc2OC)c1`, for which the potentiation was 213% (active).

Turning to `Cc1cccc(C(=O)Nc2ccccc2C(=O)NCc2cccnc2)c1`, the outcome was inactive.
